# Measurements from the supplement of paper PMC8728848.
# This is one part of a sample in which the strongest signals are shown more often than they occur.
# B1: HPA (Helix pomatia), Q2F1K8 (protein)
# chain: MQAFYSGLLLLCVVAFAAAQRVQSGKIDCGNDAGWAKVPSDDPGRDNTRELAKNITFASPYCRPPVVLLSITQLDVEQSQNLRVIARLYSVSPTGFKASCYTWHNTKVYSMSISWISIENY
# How the values were obtained:
# Experiment in all cases: glycan array binding signal (z-score within array); higher = stronger binding
# Settings in all cases: glycan notation: IUPAC condensed, linker removed
# [1] = target: Gal(b1-4)GlcNAc(b1-3)Gal(b1-4)GlcNAc(b1-6)[Gal(b1-3)]GalNAc
# Outline: (§1)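 The binding signal is a Z-score computed within each array. Data were drawn from 3228 arrays in the Consortium for Functional Glycomics database, restricted to those with a known protein sequence. Scores were averaged over arrays of the same protein sequence at different concentrations or buffers, and over linkers, and negative values can be taken as non-binding.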
# [2] = target: Gal(b1-4)GlcNAc(b1-3)[Gal(b1-4)GlcNAc(b1-6)]GalNAc
# Outline: as §1
# [3] = target: Gal(b1-4)GlcNAc(b1-6)[Gal(b1-3)]GalNAc
# Outline: as §1
# Gal6S(b1-3)GlcNAc6S = target: Gal6S(b1-3)GlcNAc6S
# Outline: as §1
# GalNAc(a1-3)Gal = target: GalNAc(a1-3)Gal
# Outline: as §1
# GalNAc(a1-3)GalNAc = target: GalNAc(a1-3)GalNAc
# Outline: as §1
# [4] = target: GalNAc(a1-3)GalNAc(a1-3)Gal(a1-4)Gal(b1-4)GlcNAc
# Outline: as §1
# [5] = target: GalNAc(a1-3)GalNAc(b1-3)Gal(a1-4)Gal(b1-4)Glc
# Outline: as §1
# GalNAc(b1-3)GalNAc = target: GalNAc(b1-3)GalNAc
# Outline: as §1
# [6] = target: GlcA3S(b1-3)Gal(b1-4)GlcNAc(b1-3)Gal(b1-4)Glc
# Outline: as §1
# [7] = target: GlcNAc(b1-2)Man(a1-3)[GlcNAc(b1-4)][GlcNAc(b1-2)Man(a1-6)]Man(b1-4)GlcNAc(b1-4)[Fuc(a1-6)]GlcNAc
# Outline: as §1
# [8] = target: GlcNAc(b1-4)GlcNAc(b1-4)GlcNAc(b1-4)GlcNAc(b1-4)GlcNAc
# Outline: as §1
# [9] = target: GlcNAc(b1-6)Gal(b1-4)GlcNAc
# Outline: as §1
# GlcNAc3Prop(b1-4)GlcNAc = target: GlcNAc3Prop(b1-4)GlcNAc
# Outline: as §1
# Kdn(a2-6)Gal(b1-4)GlcNAc = target: Kdn(a2-6)Gal(b1-4)GlcNAc
# Outline: as §1
# [10] = target: Man(a1-2)Man(a1-3)[Man(a1-2)Man(a1-6)]Man
# Outline: as §1
# [11] = target: Neu5Ac(a2-3)Gal(b1-3)GalNAc6S
# Outline: as §1
# [12] = target: Neu5Ac(a2-3)Gal(b1-3)GlcNAc(b1-2)Man(a1-3)[Neu5Ac(a2-3)Gal(b1-3)GlcNAc(b1-2)Man(a1-6)]Man(b1-4)GlcNAc(b1-4)GlcNAc
# Outline: as §1
# [13] = target: Neu5Ac(a2-3)Gal(b1-3)GlcNAc6S
# Outline: as §1
# [14] = target: Neu5Ac(a2-3)Gal(b1-3)[Fuc(a1-4)]GlcNAc(b1-3)Gal(b1-4)[Fuc(a1-3)]GlcNAc
# Outline: as §1
# [15] = target: Neu5Ac(a2-3)Gal(b1-4)GlcNAc(b1-2)Man
# Outline: as §1
# [16] = target: Neu5Ac(a2-3)Gal(b1-4)GlcNAc(b1-2)[Neu5Ac(a2-3)Gal(b1-4)GlcNAc(b1-6)]Man(a1-6)[Neu5Ac(a2-3)Gal(b1-4)GlcNAc(b1-2)Man(a1-3)][GlcNAc(b1-4)]Man(b1-4)GlcNAc(b1-4)GlcNAc
# Outline: as §1
# [17] = target: Neu5Ac(a2-3)Gal(b1-4)[Fuc(a1-3)]GlcNAc(b1-3)Gal(b1-4)GlcNAc
# Outline: as §1
# [18] = target: Neu5Ac(a2-3)Gal6S(b1-4)GlcNAc
# Outline: as §1
# [19] = target: Neu5Ac(a2-3)[Neu5Ac(a2-6)]GalNAc
# Outline: as §1
# [20] = target: Neu5Ac(a2-6)Gal(b1-4)GlcNAc(b1-3)Gal(b1-4)GlcNAc(b1-2)Man(a1-3)[Neu5Ac(a2-6)Gal(b1-4)GlcNAc(b1-3)Gal(b1-4)GlcNAc(b1-2)Man(a1-6)]GalNAc
# Outline: as §1
# [21] = target: Neu5Ac(a2-6)GalNAc(b1-4)GlcNAc6S
# Outline: as §1
# [22] = target: Neu5Ac(a2-6)GlcNAc(b1-4)GlcNAc
# Outline: as §1
# [23] = target: Neu5Ac(a2-8)Neu5Ac(a2-3)Gal(b1-4)GlcNAc
# Outline: as §1
binder,measurement,setting,value
B1,glycan array binding signal (z-score),[1],0.365
same,glycan array binding signal (z-score),[2],-0.304
same,glycan array binding signal (z-score),[3],-0.255
same,glycan array binding signal (z-score),Gal6S(b1-3)GlcNAc6S,-0.301
same,glycan array binding signal (z-score),GalNAc(a1-3)Gal,2.85
same,glycan array binding signal (z-score),GalNAc(a1-3)GalNAc,3.28
same,glycan array binding signal (z-score),[4],3.71
same,glycan array binding signal (z-score),[5],7.34
same,glycan array binding signal (z-score),GalNAc(b1-3)GalNAc,0.839
same,glycan array binding signal (z-score),[6],-0.351
same,glycan array binding signal (z-score),[7],-0.214
same,glycan array binding signal (z-score),[8],-0.314
same,glycan array binding signal (z-score),[9],-0.35
same,glycan array binding signal (z-score),GlcNAc3Prop(b1-4)GlcNAc,-0.979
same,glycan array binding signal (z-score),Kdn(a2-6)Gal(b1-4)GlcNAc,-0.242
same,glycan array binding signal (z-score),[10],-0.231
same,glycan array binding signal (z-score),[11],-0.272
same,glycan array binding signal (z-score),[12],-0.195
same,glycan array binding signal (z-score),[13],-0.281
same,glycan array binding signal (z-score),[14],-0.105
same,glycan array binding signal (z-score),[15],-0.116
same,glycan array binding signal (z-score),[16],-0.361
same,glycan array binding signal (z-score),[17],0.04
same,glycan array binding signal (z-score),[18],-0.242
same,glycan array binding signal (z-score),[19],-0.294
same,glycan array binding signal (z-score),[20],0.201
same,glycan array binding signal (z-score),[21],-0.275
same,glycan array binding signal (z-score),[22],-0.359
same,glycan array binding signal (z-score),[23],-0.323
